Screening results (PubChem BioAssay)
JMJD2A Tudor – JMJD2A Tudor domain (human) inhibition. O75164. AlphaScreen JMJD2A-Tudor / H3K4me3 peptide binding. Potency, µM (top dose mostly 114 µM), for inactives: at the top dose activity change, negative = inhibition, actives largely listed as inhibitors. 4.4% of 390,000 active; also: % is scaled to controls: 0 for no effect and ±100 for the full control effect; nearly all actives have a fitted effect of over 50% in size
PLK1 PBD block – blocks phosphopeptide binding to human PLK1 polo-box domain; P53350; Plk1 PBD binding of FITC phosphopeptide, fluorescence polarization; Potency, µM, for inactives: max response, negative = inhibition, most hits filed as inhibitors; 2.8% of 360,000 active; also: series mostly up to about 57 µM; % is scaled to controls: 0 for no effect and ±100 for the full control effect; nearly all actives have a fitted effect of over 65% in size
G9a inh – G9a (human) methyltransferase inhibition. Potency, µM (series often up to 102 µM), inactives show top-dose activity, negative = inhibition, most hits filed as inhibitors. 8.8% of 350,000 active. G9a H3K9 monomethylation, AlphaScreen, 2 h. AID 504332; also: % is scaled to controls: 0 for no effect and ±100 for the full control effect; nearly all actives have a fitted effect of over 75% in size
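AlphaScreen read-out: biotin-H3K9 peptide (500 nM) methylation by 20 nM enzyme with 20 uM SAM, 2 h at room temperature after 15 min compound preincubation; anti-monomethyl H3K9 antibody plus donor/acceptor beads, 10 min dark.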
BAZ2B inh – blocks human BAZ2B | Q9UIF8 | AlphaScreen BAZ2B-H3K14Ac peptide displacement | Potency, µM (doses to about 114 µM), without a hit: at the highest dose activity change, negative = inhibition, actives largely listed as inhibitors | 4.4% of 360,000 active | AID 504333; also: % is scaled to controls: 0 for no effect and ±100 for the full control effect; nearly all actives have a fitted effect of over 60% in size
Target sequence (Q9UIF8 whole entry, looked up): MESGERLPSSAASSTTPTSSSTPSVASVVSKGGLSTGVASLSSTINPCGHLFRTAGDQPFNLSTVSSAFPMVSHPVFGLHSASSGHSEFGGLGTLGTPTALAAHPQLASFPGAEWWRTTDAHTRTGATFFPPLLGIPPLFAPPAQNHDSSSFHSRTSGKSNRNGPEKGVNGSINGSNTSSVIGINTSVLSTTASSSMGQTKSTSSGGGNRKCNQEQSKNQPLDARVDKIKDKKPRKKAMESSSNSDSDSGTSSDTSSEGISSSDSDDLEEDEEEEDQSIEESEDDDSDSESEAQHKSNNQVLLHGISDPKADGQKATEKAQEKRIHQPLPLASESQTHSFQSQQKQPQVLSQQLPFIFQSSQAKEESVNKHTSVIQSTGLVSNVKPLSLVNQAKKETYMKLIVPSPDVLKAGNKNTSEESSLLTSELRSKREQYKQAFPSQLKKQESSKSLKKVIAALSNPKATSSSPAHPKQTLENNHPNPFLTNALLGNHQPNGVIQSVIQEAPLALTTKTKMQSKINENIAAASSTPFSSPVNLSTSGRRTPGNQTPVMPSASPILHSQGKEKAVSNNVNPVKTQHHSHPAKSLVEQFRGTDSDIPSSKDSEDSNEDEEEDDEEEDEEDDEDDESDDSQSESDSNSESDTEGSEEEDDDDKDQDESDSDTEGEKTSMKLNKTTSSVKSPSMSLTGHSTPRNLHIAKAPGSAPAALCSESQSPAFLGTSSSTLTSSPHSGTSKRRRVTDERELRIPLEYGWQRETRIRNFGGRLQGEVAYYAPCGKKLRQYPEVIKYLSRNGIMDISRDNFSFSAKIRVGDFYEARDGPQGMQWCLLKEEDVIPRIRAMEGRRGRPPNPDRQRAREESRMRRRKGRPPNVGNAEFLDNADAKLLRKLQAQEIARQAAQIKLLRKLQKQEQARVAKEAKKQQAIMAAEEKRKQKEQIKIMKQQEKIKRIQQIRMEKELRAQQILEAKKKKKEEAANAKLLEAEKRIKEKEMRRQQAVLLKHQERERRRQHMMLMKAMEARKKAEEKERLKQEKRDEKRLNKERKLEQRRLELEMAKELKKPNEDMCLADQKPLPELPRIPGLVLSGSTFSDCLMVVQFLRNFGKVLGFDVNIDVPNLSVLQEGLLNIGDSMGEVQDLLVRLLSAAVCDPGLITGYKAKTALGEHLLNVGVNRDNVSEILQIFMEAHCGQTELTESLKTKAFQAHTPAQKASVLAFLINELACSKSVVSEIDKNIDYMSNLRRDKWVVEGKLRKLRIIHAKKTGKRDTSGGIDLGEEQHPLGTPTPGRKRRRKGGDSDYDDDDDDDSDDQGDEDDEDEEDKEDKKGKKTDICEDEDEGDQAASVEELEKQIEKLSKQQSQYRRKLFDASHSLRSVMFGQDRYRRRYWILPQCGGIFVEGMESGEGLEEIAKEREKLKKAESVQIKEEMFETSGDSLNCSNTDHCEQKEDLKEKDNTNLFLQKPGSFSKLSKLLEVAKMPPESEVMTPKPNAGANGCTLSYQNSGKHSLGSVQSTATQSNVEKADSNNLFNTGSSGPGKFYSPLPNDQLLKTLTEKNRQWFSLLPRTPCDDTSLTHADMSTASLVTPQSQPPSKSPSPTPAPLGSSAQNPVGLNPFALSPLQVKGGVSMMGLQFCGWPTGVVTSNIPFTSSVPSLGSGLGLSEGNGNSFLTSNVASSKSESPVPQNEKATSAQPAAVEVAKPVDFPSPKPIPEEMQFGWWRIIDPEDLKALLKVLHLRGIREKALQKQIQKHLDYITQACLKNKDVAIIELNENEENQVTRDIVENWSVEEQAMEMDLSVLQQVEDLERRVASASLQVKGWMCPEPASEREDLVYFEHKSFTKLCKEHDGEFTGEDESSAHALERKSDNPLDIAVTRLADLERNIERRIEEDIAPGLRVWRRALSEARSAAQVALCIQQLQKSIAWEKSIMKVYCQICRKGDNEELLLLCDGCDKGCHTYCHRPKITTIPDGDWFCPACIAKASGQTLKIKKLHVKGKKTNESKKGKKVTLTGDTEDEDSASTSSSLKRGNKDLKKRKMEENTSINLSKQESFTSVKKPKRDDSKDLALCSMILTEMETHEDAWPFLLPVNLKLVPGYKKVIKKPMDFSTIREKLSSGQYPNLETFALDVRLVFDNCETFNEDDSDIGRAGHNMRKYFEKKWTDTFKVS
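Protein-peptide AlphaScreen: BAZ2B 50 nM, b-H3K14Ac 50 nM, 1x PBS pH 7.4 + 0.01% Tween-20. Preincubation 30 min RT; cpd 30 min RT (top 110 uM); beads 20 min RT, light-protected.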
HP1b chromo inh – HP1-beta chromodomain-methylated histone interaction inhibition | AlphaScreen HP1-beta / biotin-H3K9me3 peptide binding | Potency, µM (titrated, usually from 114 µM), without a hit: at the highest dose activity change, negative = inhibition, actives largely listed as inhibitors | 0.56% of 390,000 active | AID 540317; also: nearly all actives have a fitted effect of over 70% in size
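Compound inhibition of the preformed complex between 50 nM HP1-beta and 50 nM biotinylated H3K9me3 peptide was read by AlphaScreen. Buffer was PBS pH 7.4 with 0.01% Tween-20. Incubations ran 30 min at room temperature, with 10 ug/mL donor/acceptor beads.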
VDR inh – vitamin D3 receptor (human) inhibition. VDR-SRC2-3 peptide fluorescence polarization, 2 h. AID 504847. 0.93% of 400,000 active. P11473. Potency, µM, without a hit: max response, negative = inhibition, hits mostly inhibitors; also: % is scaled to controls: 0 for no effect and ±100 for the full control effect
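VDR–SRC2-3 interaction, FP format. Cmpds 23 nl via pintool, brief spin, 2 h ambient incubation.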
An asterisk follows results filed as active; u = inconclusive; x = not tested or not shown; ! = not confirmed by another sample; [ ] = remark or other dose. Only some compounds are listed: those with a hit (about 11% of all), similar ones and a draw of the others. Calls follow the shape of the dose curve; as a rule, active = well fitted curve in the direction sought with a large enough effect; inconclusive = small, poorly fitted or top-dose-only effect, or another doubt; inactive = no such curve, though single readings can be large; an effect the other way counts as inactive or inconclusive. Potency is read from the fitted curve at half-maximal effect.

SMILES | JMJD2A Tudor | PLK1 PBD block | G9a inh | BAZ2B inh | HP1b chromo inh | VDR inh
Cc1c(C)c2ccc(OCC(=O)NCCCn3ccnc3)cc2oc1=O | 22µM* | -1% | 1% | -17%[57.1 µM] | 42% | -9%
CN(C)c1ccc(/C=N/N2C(=S)SC(C)(C)C2N(O)C(=O)Nc2ccc([N+](=O)[O-])cc2)cc1 (stereo not drawn) | 56µM* | 27µM* | 16%[12.7 µM] | u | u | -22%
CCn1c2ccccc2c2cc(NC(=O)c3cc(OC)cc(OC)c3)ccc21 | -21% | -11% | 15% | -10% | 19% | 6%
Cc1[nH]c2ccccc2c1C(=O)C(=O)Nc1ccc2c(c1)OCO2 | -30% | -8% | -14% | u | 1%[57 µM] | 7%
CC(C)(Oc1ccc(Cl)cc1)C(=O)OCC(=O)N1CCCC1 | -15% | -10% | 14%[59 µM] | x | 17% | -18%
CCOc1ccccc1NC(=O)C(NS(=O)(=O)c1cccc2nsnc12)c1ccccc1 (stereo not drawn) | -16% | x | -35%[59 µM] | -11% | -3% | 1%
COc1ccc(NC2CCCCC2NS(=O)(=O)c2ccc(C)cc2)cc1 (stereo not drawn) | u | -1% | 14µM* | 50µM* | u | 6%
CC1=NN2C(=N)/C(=C\c3ccc(SCc4ccccc4)o3)C(=O)N=C2S1 | u | -28% | 21%[12.7 µM] | -39% | 11% | -14%
O=C(NCSc1ccnc(SCNC(=O)c2ccc(F)cc2)n1)c1ccc(F)cc1 | -29% | -8% | 2.8µM* | -30% | 20% | 7%
CN1CCN(CCCN2c3ccccc3Sc3ccccc32)CC1 | x | x | 28µM* | x | x | 1%
COC(=O)c1sccc1NC(=O)c1c(F)c(F)c(F)c(F)c1F | 31% | 1% | x | x | 68% | 2%
Oc1ccccc1C=NNC(=S)Nc1ccc(F)cc1 | 56µM* | -5% | x | x | 17% | 11%
CC(=O)CSc1ncnc2c1cnn2-c1ccccc1 | -19% | 24µM* | 34%[59 µM] | 2% | -5% | u
CCOc1ccc(-n2cc(-c3ccccc3)c3c(=O)[nH]cnc32)cc1 | u | -4% | 45µM* | u | u | 4%
COc1ccc(CC(=O)Nc2ccc(OC(C)=O)cc2C(=O)O)cc1 | -18% | -8% | -20% | -17% | 27% | 12%
COc1ccc(C(C)=O)cc1Cn1nnc(-c2ccccc2Br)n1 | -6% | -13% | 4% | 56µM* | 28% | -6%
CCCNC(=O)c1cc(S(=O)(=O)N2CCC3(CC2)OCCO3)ccc1F | x | 3% | x | x | x | x
C/C(=N\N1CCN(c2ccc(Cl)cc2)CC1)c1cccc([N+](=O)[O-])c1 | u | -2% | 22µM* | u | -17% | 5%
COc1[nH]c(/N=C/c2ccccc2)c(C#N)c1C#N | 45µM*! | 21µM* | 3.2µM* | u | -32% | -11%
CC1C(c2ccc3c(c2)OCO3)c2cc3c(cc2OC1N1CCOCC1)OCO3 (stereo not drawn) | 18µM* | -4% | x | x | u | 7%
CC(=O)Nc1ccc(NC(=O)CN2C(=O)CCc3cc(S(=O)(=O)N4CCCCC4)ccc32)cc1 | 0% | x | 11%[12.7 µM] | -26% | 31% | 5%
COC(=O)c1[nH]c(C)c(/C(O)=C2\C(=O)C(=O)N(CCN3CCOCC3)C2c2ccco2)c1C (stereo not drawn) | -30% | 2% | 50µM* | 0% | 17% | 2%
CCc1ccc(/C=C/C(=O)C2C(=O)c3ccccc3C2=O)cc1 | -21% | 27µM* | u | -4% | 22% | u
O=C(NC(=S)N1CCN(c2ccc(O)cc2)CC1)c1ccco1 | -5% | -3% | x | x | 11% | -10%
O=C1CCc2cc(S(=O)(=O)Nc3cccc(Cl)c3)ccc2N1 | -11% | x | x | x | x | x
SMILES | JMJD2A Tudor | PLK1 PBD block | G9a inh | BAZ2B inh | HP1b chromo inh | VDR inh
Cc1nc2ccccc2c(=O)n1/N=C/c1ccccc1F | 2% | -5% | -1% | 5% | 21% | -9%
O=c1c2ccccc2[nH]c2ccc(O)cc12 | u | 30µM* | 40µM* | 56µM* | u | 6%
Cc1cccc(C)c1OCc1nc2c3cnn(-c4cccc(F)c4)c3ncn2n1 | 3% | x | -1%[59 µM] | 3% | 38% | 14%
COc1ccc(Cl)cc1NC(=O)CSc1ccc2nnc(CCNS(=O)(=O)c3ccccc3)n2n1 | -4% | x | 4%[59 µM] | -2% | 43% | -4%
CCOC(=O)CN1CC23C=CC(O2)C(C(=O)NCc2ccc(F)cc2)C3C1=O (stereo not drawn) | 0% | -8% | 22µM* | -2% | 57% | -1%
O=C(c1ccc2c(c1)N(Cc1cccc(Cl)c1)C(=O)c1ccccc1S2)N1CCOCC1 | -19% | x | -30%[59 µM] | -20% | 17% | 2%
O=C(COC(=O)Cc1ccc(F)cc1)Nc1ccc2[nH]c(=O)[nH]c2c1 | -25% | -11% | 50µM* | -2% | 11% | -2%
COc1ccc(-c2nnc3ccc(SCC(=O)Nc4cc(C)on4)nn23)cc1 | x | x | 56µM* | x | x | x
COc1ccc(C2CC(c3ccccc3)Oc3cc4c(cc32)OCO4)cc1 (stereo not drawn) | 35µM* | x | x | x | u | -9%
COc1ccc(C2N(c3ccc(Cl)cc3)N=C(C(C)=O)N(C)N2C(C)=O)cc1 (stereo not drawn) | u | -8% | 28µM* | u | -11% | -14%
CCOC(=O)c1c(NC(=O)c2cc(CC)on2)sc(C)c1C | -2% | x | 7.1µM* | 1% | u | 79µM*
Cc1cccc(C(=O)NC(NC(=S)Nc2ccc(S(N)(=O)=O)cc2)C(Cl)(Cl)Cl)c1 (stereo not drawn) | -21% | -1% | u | u | 17% | -5%
O=C(Nc1nc(-c2cccs2)cs1)C1CC(=O)N(c2ccc3c(c2)OCCO3)C1 (stereo not drawn) | -18% | x | x | x | 3% | 0%
COCCN(C(=O)CSCC(=O)Nc1cccc(C)c1)c1c(N)n(Cc2ccccc2)c(=O)[nH]c1=O | -1% | -1% | 11%[2.33 µM] | 10% | 35% | -3%
O=C(/C=C\Nc1ccc(Cl)cn1)c1ccc(Br)cc1 | -17% | 0% | -37% | -23% | 15% | -3%
Cc1ccc(C(OCC(O)CNC(C)c2ccccc2)c2ccccc2)cc1 (stereo not drawn) | 1.3µM* | 3% | 8.9µM* | 40µM* | u | -13%
COc1ccc(NC(=S)NCCc2ccccc2)c(C)c1 | -10% | -4% | x | -12% | 41% | 1%
Cc1ccc(/C=N/NC(=O)CSc2nnc(-c3ccccc3)n2-c2ccc(Cl)cc2)o1 | -34% | 3% | 45µM* | u | -11% | 7%
